Five molecules from PubChem BioAssay (NCATS) can be followed below.

Records with an inconclusive call do not appear. Activity calls are given as the source filed them. Unless noted, calls come from the whole dose curve.

For test [1], the target named is Estrogen receptor (Homo sapiens) (UniProt P03372). In words: qHTS assay for small molecule antagonists of estrogen receptor alpha signaling (AID 588513; active = well fitted curve in the direction sought with a large enough effect in the signal ratio, with a control signal flat, not every such curve was filed as active; the % refers to the signal ratio; note: % is set by controls: 0 for no effect and ±100 for the full control effect). The essentials:
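Antagonist-mode qHTS in ER-alpha-UAS-bla HEK 293 cells: compound titration, 0.5nM estradiol for 18 h, CCF4 fluorescence, Hill-derived IC50.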
(In qHTS, concentration-response curves come from the screen itself.)

Test [2] has the same target. In words: qHTS assay for small molecule agonists of estrogen receptor alpha signaling (AID 588514).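 Note: 0% = vehicle only and 100% = reference agonist; nearly all actives have a fitted effect of over 70% in size.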 The essentials:
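Reporter-gene assay. […] controls beta-lactamase in HEK 293 GripTite cells; after 18 hrs with compound, CCF4 substrate is added for 2 hrs and fluorescence is read.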

Test [3] concerns the target Peroxisome proliferator-activated receptor delta (Homo sapiens) (UniProt Q03181). Put plainly: qHTS assay for small molecule agonists of peroxisome proliferator-activated receptor delta signaling (AID 588534).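 Note: 0% = DMSO basal wells and 100% = positive control agonist at 10 µM.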 The essentials:
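Reporter cells were plated and held 5 hrs at 37 C before compounds were added. After 18 hrs at 37 C, CCF4 dye was loaded for 2 hrs at RT and fluorescence measured.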

In test [4] the target is Thyroid hormone receptor beta (Homo sapiens) (UniProt P10828). Put plainly: qHTS assay for small molecule agonists of thyroid hormone receptor beta signaling (AID 588545). The essentials:
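Agonist-mode beta-lactamase reporter assay, HEK 293 cells, 2% charcoal/dextran FBS; cells plated 4 hrs, compound 18 hrs at 37 C, CCF4 2 hrs RT. Normalized to 10 nM T3 (100%) and DMSO (0%); Hill fit gives EC50, efficacy.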

A short description of test [5]: qHTS assay for small molecule antagonists of retinoid X receptor alpha signaling (AID 588546; active = well fitted inhibition curve with a large enough effect in the signal ratio, with a control signal flat, not every such curve was filed as active; the % refers to the signal ratio;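 note: cells stimulated with 9-cis-retinoic acid as agonist; % is set by controls: 0 for no effect and ±100 for the full control effect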). The note with it: HEK293T RXRa-UAS-bla, beta-lactamase ratio, antagonist mode; measured here: W530 green channel, cytotoxicity proxy. The essentials:
(§1)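 Beta-lactamase reporter inhibition, read as CCF4 fluorescence ratio (ex 405, em 460/530 nm) after 2 h at RT. HEK293T UAS-bla cells, 2500/well, were stimulated with 9-cis-RA at 500 or 100 nM final alongside test compound for 18 h at 37 C.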

In test [6] the target is Retinoic acid receptor RXR-alpha (Homo sapiens) (UniProt P19793). Described as above. The note with it: HEK293T RXRa-UAS-bla, beta-lactamase ratio, antagonist mode. The essentials: as §1
Sequence of Retinoic acid receptor RXR-alpha (Homo sapiens) (P19793 whole entry, looked up, the tested form may be a part): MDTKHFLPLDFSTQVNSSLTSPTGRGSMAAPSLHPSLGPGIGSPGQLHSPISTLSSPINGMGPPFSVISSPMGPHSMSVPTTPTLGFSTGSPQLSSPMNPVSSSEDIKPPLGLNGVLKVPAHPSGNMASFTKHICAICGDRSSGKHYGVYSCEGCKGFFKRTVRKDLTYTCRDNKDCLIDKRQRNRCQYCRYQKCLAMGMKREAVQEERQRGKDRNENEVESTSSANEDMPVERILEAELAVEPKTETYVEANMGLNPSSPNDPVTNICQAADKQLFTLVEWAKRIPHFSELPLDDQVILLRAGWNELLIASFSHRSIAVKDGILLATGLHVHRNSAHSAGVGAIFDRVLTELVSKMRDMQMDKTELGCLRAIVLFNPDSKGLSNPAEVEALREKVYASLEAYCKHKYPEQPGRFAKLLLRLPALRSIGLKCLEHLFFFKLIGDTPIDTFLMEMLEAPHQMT
The nature of test [7]: qHTS assay for small molecule activators of the p53 signaling pathway (AID 651743; active = well fitted activation curve with a large enough effect in the signal ratio, not every such curve was filed as active; the % refers to the signal ratio; note: series mostly up to about 92 µM; % of control where 0% means no effect). The note with it: HCT-116 p53RE-bla, beta-lactamase FRET ratio, 16 h; activation: stronger effect = higher value. The essentials: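 HCT-116 p53RE-bla, 4,000 cells/well; 5 h settle; cpd/DMSO 16 h, 37 C; LiveBLAzer B/G 2 h RT; fluorescence intensity.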
The nature of test [8]: qHTS assay for environmental chemicals that activate the Aryl hydrocarbon Receptor (AhR) signaling pathway (AID 651777; active = well fitted curve in the direction sought with a large enough effect; an effect the other way counts as inactive or inconclusive; note: % of control where 0% means no effect; nearly all actives have a fitted effect of over 15% in size). Particulars: 1A2-DRE human hepatoma cells, luciferase, 24 h; activation: stronger effect = higher value. The essentials:
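Human hepatoma 1A2-DRE cells, stably carrying a dioxin response element and CYP1A2 promoter driving luciferase, were exposed to compounds for 24 hr at 37 C and 5% CO2. Luciferase signal was then read after 30 min One-Glo at room temperature.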

Test [9] is described as follows: qHTS assay for small molecule agonists of the antioxidant response element (ARE) signaling pathway measured by Nrf2-dependant transcriptional activity (AID 720636; active = well fitted curve in the direction sought with a large enough effect in the repeat runs; an effect the other way counts as inactive or inconclusive; note: % of control where 0% means no effect). The essentials: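 ARE-luc HepG2 cells carrying an Nrf2-responsive luciferase reporter were plated in medium with 1% dialyzed FBS, left 6 hr at 37 C to attach, then exposed to compound for 16 hr. Luciferase luminescence was read after ONE-Glo addition.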

Test [10] can be described thus: qHTS assay for small molecule agonists of the antioxidant response element (ARE) signaling pathway measured by Nrf2-dependant transcriptional activity - cell viability counter screen (AID 720653; active = well fitted curve in the direction sought with a large enough effect in the repeat runs; an effect the other way counts as inactive or inconclusive; note: % is set by controls: 0 for no effect and ±100 for the full control effect). Particulars: ARE-bla HepG2 viability, CellTiter-Glo ATP luminescence, 16 h; max response: stronger effect = lower value. The essentials:
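ARE-bla HepG2 cells treated with compounds for 16 h at 37C; this counter screen measures viability as intracellular ATP by CellTiter-Glo luminescence after 30 min at room temperature.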

A short description of test [11]: qHTS assay for cell viability of HEK293 cells (AID 743288; active = well fitted curve in the direction sought with a large enough effect; an effect the other way counts as inactive or inconclusive; note: % is set by controls: 0 for no effect and ±100 for the full control effect; nearly all actives have a fitted effect of over 50% in size). Particulars: ATP luminescence (CellTiter-Glo), 18 h; max response: stronger effect = lower value. The essentials: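 Luminescent ATP quantitation served as the viability read-out. Cells (parental HEK293, 2,000/well) received compounds after at least 5 h at 37 C and were exposed for 18 h before a 30 min room-temperature reagent step.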

Test [12] in a line: qHTS assay for cell viability of the p53RE-bla HCT-116 cell line (AID 743292; active = well fitted curve in the direction sought with a large enough effect; an effect the other way counts as inactive or inconclusive; note: % is set by controls: 0 for no effect and ±100 for the full control effect; nearly all actives have a fitted effect of over 55% in size). The essentials: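 CellSensor p53RE-bla HCT-116 cells, 4,000/well, preincubated 5 h at 37 C, then exposed to compounds in DMSO for 16 h at 37 C. Viability read as CellTiter-Glo luminescence (intracellular ATP) after 30 min at room temperature.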
Test [13] concerns the target Nuclear receptor subfamily 1 group I member 2 (Rattus norvegicus) (UniProt Q9R1A7). Put plainly: qHTS assay for small molecule activators of the rat pregnane X receptor (rPXR) signaling pathway (AID 651751; call rule not given here; note: 0% is about no effect). Particulars: rPXR reporter cells, luciferase (One-Glo), 24 h.
The target of test [14] is Peroxisome proliferator-activated receptor gamma (Homo sapiens) (UniProt P37231). In words: qHTS assay for small molecule agonists of peroxisome proliferator-activated receptor gamma signaling (AID 588536; active = well fitted curve in the direction sought with a large enough effect in the signal ratio, with a control signal flat, not every such curve was filed as active; the % refers to the signal ratio;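 note: 0% = DMSO basal wells and 100% = rosiglitazone at 2 µM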). The essentials: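 GeneBLAzer PPAR-gamma-UAS-bla HEK293 cells in 1% charcoal/dextran-treated FBS medium were treated 16 h at 37 C with compounds. Beta-lactamase activity was read by CCF4 ratio (460/530 nm). Response was normalized to 2 uM rosiglitazone (100%) and DMSO, then Hill-fitted for EC50 and efficacy.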
Sequence of Peroxisome proliferator-activated receptor gamma (Homo sapiens) (P37231 whole entry, looked up): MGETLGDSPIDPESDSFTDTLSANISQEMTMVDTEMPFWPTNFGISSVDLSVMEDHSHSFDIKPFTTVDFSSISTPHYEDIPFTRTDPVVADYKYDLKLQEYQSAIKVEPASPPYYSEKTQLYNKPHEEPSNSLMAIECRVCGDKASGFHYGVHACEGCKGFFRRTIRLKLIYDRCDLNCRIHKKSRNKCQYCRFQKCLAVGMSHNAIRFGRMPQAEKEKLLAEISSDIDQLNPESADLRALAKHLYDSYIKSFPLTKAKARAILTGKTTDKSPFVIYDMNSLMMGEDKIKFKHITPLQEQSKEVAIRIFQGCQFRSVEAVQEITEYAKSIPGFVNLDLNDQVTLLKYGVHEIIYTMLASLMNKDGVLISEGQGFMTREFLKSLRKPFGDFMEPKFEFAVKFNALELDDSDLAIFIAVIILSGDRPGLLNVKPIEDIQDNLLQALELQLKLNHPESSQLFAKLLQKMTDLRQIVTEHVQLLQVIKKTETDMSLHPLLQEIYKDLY

For test [15], the target named is Vitamin D3 receptor (Homo sapiens) (UniProt P11473). Put plainly: qHTS assay for small molecule antagonists of vitamin D receptor signaling (AID 588541).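 Note: receptor activated by calcitriol during compound treatment; series mostly up to about 77 µM; % is set by controls: 0 for no effect and ±100 for the full control effect.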 The essentials: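 VDR-UAS-bla HEK293T cells in 2% charcoal-stripped FBS were stimulated with 1-alpha,25-dihydroxyvitamin D3 (3 nM final) plus compound for 16 h at 37 C. The beta-lactamase CCF4 readout was normalized to 50 nM agonist and DMSO, and Hill fits gave IC50.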
Sequence of Vitamin D3 receptor (Homo sapiens) (P11473 whole entry, looked up): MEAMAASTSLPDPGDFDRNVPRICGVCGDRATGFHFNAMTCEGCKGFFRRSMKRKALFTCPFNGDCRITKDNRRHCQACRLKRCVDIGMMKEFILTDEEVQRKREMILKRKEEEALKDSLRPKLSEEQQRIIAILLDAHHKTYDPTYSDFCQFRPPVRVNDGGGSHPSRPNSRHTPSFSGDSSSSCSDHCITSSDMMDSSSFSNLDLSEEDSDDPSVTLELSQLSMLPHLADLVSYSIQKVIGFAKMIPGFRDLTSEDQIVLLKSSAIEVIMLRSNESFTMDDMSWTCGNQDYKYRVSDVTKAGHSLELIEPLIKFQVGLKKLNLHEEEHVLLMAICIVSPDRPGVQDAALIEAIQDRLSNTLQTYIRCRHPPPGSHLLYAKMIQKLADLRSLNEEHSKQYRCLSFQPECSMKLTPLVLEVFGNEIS

Test [16] can be described thus: qHTS assay for small molecule agonists of retinoid X receptor alpha signaling (AID 588544).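 For activation: 0% = DMSO basal wells and 100% = reference agonist.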 Note: potency is the fitted concentration of half-maximal effect. Particulars: HEK293T RXRa-UAS-bla, beta-lactamase reporter, 18 h; 530 nm emission.
Test [17] concerns the target Retinoic acid receptor RXR-alpha (Homo sapiens) (UniProt P19793). The description is as above.
Test [18] has as its target Peroxisome proliferator-activated receptor alpha (Homo sapiens) (UniProt Q07869). In words: qHTS assay for small molecule agonists of the peroxisome proliferator-activated receptor alpha (PPARalpha) signaling pathway (AID 651778; active = well fitted curve in the direction sought with a large enough effect; an effect the other way counts as inactive or inconclusive; note: % of control where 0% means no effect). The note with it: PathHunter PPARalpha complementation, chemiluminescence, 6 h; max response: stronger effect = higher value. The essentials: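 Enzyme-fragment complementation assay in which ligand-bound PPARalpha translocates and forms an active enzyme that generates chemiluminescence. Cells were plated overnight, exposed to compound for 6 hr at 37 C, and then given detection reagent for 60 min at room temperature.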

The target in test [19] is Peroxisome proliferator-activated receptor gamma (Homo sapiens) (UniProt P37231). In words: qHTS assay for small molecule antagonists of peroxisome proliferator-activated receptor gamma signaling (AID 588537; active = well fitted inhibition curve with a large enough effect in the signal ratio, with a control signal flat, not every such curve was filed as active; the % refers to the signal ratio;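 note: reporter cells co-stimulated with 50 nM rosiglitazone agonist during compound treatment; % of control where 0% means no effect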). The essentials: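 Step one: plate 3000 HEK293 UAS-bla cells per well in medium with 1% stripped serum and hold 6-6.5 h at 37 C. Step two: add compound and 50 nM agonist for 16 h. Step three: CCF4 loading, fluorescence read.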

For test [20], the target named is Thyroid hormone receptor beta (Homo sapiens) (UniProt P10828). Put plainly: qHTS assay for small molecule antagonists of thyroid hormone receptor beta signaling (AID 588547; active = well fitted inhibition curve with a large enough effect in the signal ratio, with a control signal flat, not every such curve was filed as active; the % refers to the signal ratio). Particulars: TR-UAS-bla HEK293, beta-lactamase ratio, antagonist mode, 18 h. The essentials:
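TR-UAS-bla GripTite HEK293 cells in 2% charcoal/dextran FBS medium; compounds 0.59 nM to 92 uM with T3 at 0.4nM final, 18 h at 37 C. Beta-lactamase read by CCF4 fluorescence (460/530 nm); Hill fits gave IC50 and efficacy.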

Sequence of Peroxisome proliferator-activated receptor delta (Homo sapiens) (Q03181 whole entry, looked up): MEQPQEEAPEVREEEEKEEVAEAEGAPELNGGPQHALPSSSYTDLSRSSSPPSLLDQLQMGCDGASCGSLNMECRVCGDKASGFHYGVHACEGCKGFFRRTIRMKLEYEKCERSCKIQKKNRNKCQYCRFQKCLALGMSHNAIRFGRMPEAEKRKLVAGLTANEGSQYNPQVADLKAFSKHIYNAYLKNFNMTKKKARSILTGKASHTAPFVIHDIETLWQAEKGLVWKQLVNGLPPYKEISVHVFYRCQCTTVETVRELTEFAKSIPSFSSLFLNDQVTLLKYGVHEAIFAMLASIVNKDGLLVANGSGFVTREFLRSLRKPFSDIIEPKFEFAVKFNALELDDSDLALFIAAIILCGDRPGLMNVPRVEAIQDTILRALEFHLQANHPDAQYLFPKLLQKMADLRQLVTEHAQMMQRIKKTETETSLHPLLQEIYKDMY
Sequence of Thyroid hormone receptor beta (Homo sapiens) (P10828 whole entry, looked up): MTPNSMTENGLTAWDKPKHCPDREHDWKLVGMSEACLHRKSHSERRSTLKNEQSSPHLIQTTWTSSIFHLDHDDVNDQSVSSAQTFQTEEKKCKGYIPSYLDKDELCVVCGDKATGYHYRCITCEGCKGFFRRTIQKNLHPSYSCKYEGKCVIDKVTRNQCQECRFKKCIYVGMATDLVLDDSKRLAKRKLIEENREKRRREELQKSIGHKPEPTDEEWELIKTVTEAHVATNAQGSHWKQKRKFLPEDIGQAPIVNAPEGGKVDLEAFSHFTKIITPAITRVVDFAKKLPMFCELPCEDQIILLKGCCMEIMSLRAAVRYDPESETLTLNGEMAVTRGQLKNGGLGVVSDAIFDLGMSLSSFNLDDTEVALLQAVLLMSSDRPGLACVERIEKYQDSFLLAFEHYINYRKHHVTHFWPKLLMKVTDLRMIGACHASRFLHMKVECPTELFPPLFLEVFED
Sequence of Peroxisome proliferator-activated receptor alpha (Homo sapiens) (Q07869 whole entry, looked up, the tested form may be a part): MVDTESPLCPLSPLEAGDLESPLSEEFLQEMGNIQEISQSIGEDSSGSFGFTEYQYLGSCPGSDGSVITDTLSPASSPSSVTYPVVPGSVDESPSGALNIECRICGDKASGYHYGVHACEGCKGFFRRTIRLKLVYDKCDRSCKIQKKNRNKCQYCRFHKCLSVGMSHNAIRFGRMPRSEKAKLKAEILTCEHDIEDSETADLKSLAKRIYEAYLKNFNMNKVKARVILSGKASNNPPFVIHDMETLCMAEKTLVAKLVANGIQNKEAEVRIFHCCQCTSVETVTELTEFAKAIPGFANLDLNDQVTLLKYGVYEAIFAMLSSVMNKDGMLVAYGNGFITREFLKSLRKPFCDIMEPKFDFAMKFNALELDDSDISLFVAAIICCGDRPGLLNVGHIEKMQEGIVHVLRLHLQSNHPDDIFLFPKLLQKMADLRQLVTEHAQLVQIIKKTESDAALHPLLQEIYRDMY
Sequence of Nuclear receptor subfamily 1 group I member 2 (Rattus norvegicus) (Q9R1A7 whole entry, looked up): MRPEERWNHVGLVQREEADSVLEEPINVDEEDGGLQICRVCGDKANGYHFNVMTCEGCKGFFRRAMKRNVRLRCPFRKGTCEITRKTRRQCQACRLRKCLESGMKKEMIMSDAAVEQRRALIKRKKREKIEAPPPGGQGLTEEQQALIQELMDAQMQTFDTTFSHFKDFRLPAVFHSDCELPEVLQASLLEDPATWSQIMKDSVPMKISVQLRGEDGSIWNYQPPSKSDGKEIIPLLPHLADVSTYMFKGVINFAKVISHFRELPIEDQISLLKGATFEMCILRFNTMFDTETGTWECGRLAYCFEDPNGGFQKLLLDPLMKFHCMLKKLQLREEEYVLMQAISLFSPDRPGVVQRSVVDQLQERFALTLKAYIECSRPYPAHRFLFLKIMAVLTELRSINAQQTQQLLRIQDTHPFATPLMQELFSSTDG
Sequence of Estrogen receptor (Homo sapiens) (P03372 whole entry, looked up): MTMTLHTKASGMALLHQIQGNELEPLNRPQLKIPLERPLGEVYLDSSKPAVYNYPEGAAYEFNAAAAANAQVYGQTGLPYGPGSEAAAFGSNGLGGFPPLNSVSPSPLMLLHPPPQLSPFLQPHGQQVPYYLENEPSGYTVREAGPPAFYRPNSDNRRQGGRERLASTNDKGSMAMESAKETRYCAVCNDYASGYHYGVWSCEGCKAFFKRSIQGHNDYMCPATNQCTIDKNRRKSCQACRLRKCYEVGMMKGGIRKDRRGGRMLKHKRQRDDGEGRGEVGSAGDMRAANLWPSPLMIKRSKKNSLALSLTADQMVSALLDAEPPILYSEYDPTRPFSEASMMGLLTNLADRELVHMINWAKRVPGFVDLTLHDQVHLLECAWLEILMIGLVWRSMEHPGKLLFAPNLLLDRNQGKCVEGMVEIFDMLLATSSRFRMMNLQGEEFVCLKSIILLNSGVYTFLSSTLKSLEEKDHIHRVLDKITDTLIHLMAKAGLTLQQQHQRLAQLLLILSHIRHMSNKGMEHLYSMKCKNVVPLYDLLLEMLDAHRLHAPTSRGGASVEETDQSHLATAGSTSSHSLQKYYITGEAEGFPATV

Regarding `NS(=O)(=O)C(F)(F)C(F)(F)C(F)(F)C(F)(F)C(F)(F)C(F)(F)C(F)(F)C(F)(F)F`, the Potency entry in test [1], in test [2], in test [4], in test [9] and in test [12] was “inactive” each time. For the same molecule, the molecule was called inactive in test [3]. For the same molecule, the max response in test [5] was -4.16%; in [6] it was -55.1% (inactive); in test [10], -2.62% (inactive); in test [11] it was -13.7% (inactive); in test [13], -9.61% (inactive). Moreover, the figures for the activation in test [7] and in test [8] were 13.9% (inactive) and 4% (inactive), respectively.

For `C=CC(=O)OCCCCCC(C)C`, the Potency entry in test [1], in test [2], in test [14], in test [15], in test [4] and in test [9] was “inactive” each time. In [12], the Potency entry was “inactive”. The call in test [3] was inactive. The max response in test [16] is -13.5%; in [5] it was -15.4%; in test [6], -5.23% (inactive); in test [18], -1.09% (inactive); in [10], 8.44% (inactive); in test [11], 4.71% (inactive). Further, the max response in test [13] is 0.944% (inactive). Besides, the Potency in [17] was 31.6 µM (active). Moreover, the activation in [7] is -4.19% (inactive); in test [8], -0.0847% (inactive).

Turning to `CCOP(=S)(S)OCC`, the Potency result in test [1], in test [2], in test [19], in [15], in test [17] and in [4] was “inactive” throughout. Further, the Potency entry in [9] and in test [12] was “inactive” each time. In test [3], the outcome was inactive. The max response was -7.79% in [16]; -11.3% in test [5]; -16.6% (inactive) in [6]; -2.08% (inactive) in [18]; 2.15% (inactive) in test [10]; -0.594% (inactive) in test [11]. For the same molecule, in test [13], the max response is 1.97% (inactive). For the same molecule, the activity change % (negative = inhibition) in test [20] was 8.37% (inactive). The results for the activation in test [7] and in test [8] were -1.75% (inactive) and 0.356% (inactive), respectively.

Consider `FC(F)(F)c1ccc(OCCCOc2c(Cl)cc(OCC=C(Cl)Cl)cc2Cl)nc1`, for which the Potency entry in test [1], in test [2], in test [14], in test [15], in test [17] and in test [4] was “inactive” each time. Moreover, in test [12], the Potency result is “inactive”. For the same molecule, the molecule was called inactive in test [3]. Further, the max response in [5] was -14.8%; in test [6], 3.21% (inactive); in test [18], -0.598% (inactive); in test [10], -24.7% (inactive); in [11], -6.52% (inactive); in [13], 1.93% (inactive). Further, the activity change % (negative = inhibition) in test [20] is 2.93% (inactive). The activation was 2.67% (inactive) in [7] and -0.256% (inactive) in test [8].

On to `O=[As](O)(O)O`, for which the Potency entry in test [1], in test [2], in [14], in [15], in test [17] and in test [4] was “inactive” each time. Further, the Potency result in test [12] was “inactive”. Also, the molecule was called inactive in test [3]. The max response in [16] is -18.2%; in test [5], -3.47%; in test [6] it was -6.13% (inactive); in test [18] it was 0.0106% (inactive); in test [10], -8.77% (inactive); in [11], -4.83% (inactive). In test [13], the max response is -1.48% (inactive). The activity change % (negative = inhibition) in test [20] is -13.2% (inactive). Moreover, in test [7], the activation was -0.546% (inactive).
